Measurements as given in PubChem BioAssay (NCATS).
Results filed as inconclusive are left out. Active and inactive are the calls of the source. Unless noted, calls come from the whole dose curve; as a rule, active = well fitted curve in the direction sought with a large enough effect; inconclusive = small, poorly fitted or top-dose-only effect, or another doubt; inactive = no such curve, though single readings can be large; an effect the other way counts as inactive or inconclusive.

Key:
[1] = qHTS for Inhibitors of Plasmodium falciparum (DD2) proliferation (AID 504314);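 note: parasite DNA measured by SYBR Green fluorescence after red cell lysis; plate controls were DMSO vehicle for no effect and artemisinin wells for full effect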
Method in brief: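 SYBR Green DNA-fluorescence growth assay: infected RBCs at 0.3% parasitemia, 2.5% hematocrit, 72 h compound exposure, 37C, 5% CO2; overnight lysis with dye at RT; normalized to 0.29 uM artemisinin and vehicle.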

[2] = qHTS for Inhibitors of Plasmodium falciparum (GB4) proliferation (AID 504315);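 note: 0% = DMSO vehicle and -100% = 0.29 µM artemisinin control; nearly all actives have a fitted effect of over 50% in size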
Method in brief: (§1)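 Parasite growth measured as SYBR Green DNA fluorescence (ex 485, em 535 nm) after overnight lysis following 72 h culture at 37 °C, 0.3% parasitemia, 2.5% hematocrit. Values normalized against DMSO and 0.29 uM artemisinin controls, with plate-stack correction.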

[3] = qHTS for Inhibitors of Plasmodium falciparum (HB3) proliferation (AID 504318);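 note: 0% = DMSO vehicle and -100% = artemisinin control; nearly all actives have a fitted effect of over 60% in size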
Method in brief: as §1

[4] = qHTS for Inhibitors of Plasmodium falciparum (CP250) proliferation (AID 504320);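 note: plate controls were DMSO vehicle for no effect and 0.29 µM artemisinin control for full effect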
Method in brief: as §1

[5] = target: Atrial natriuretic peptide receptor 1 (Homo sapiens) (UniProt P16066); test: Natriuretic polypeptide receptor (hNpr1) antagonism - Pilot CMLD screen (AID 1347052; calls by dose curve;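 note: HEK293 cells with hNpr1 stimulated by hNppA peptide at 0.1 nM; cGMP level read as GloSensor luciferase luminescence after agonist stimulation; series mostly up to about 9.2 µM; % is set by controls: 0 for no effect and ±100 for the full control effect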)
[6] = target: Cytochrome P450 2C9 (Homo sapiens) (UniProt P11712); test: qHTS Assay for Inhibitors and Substrates of Cytochrome P450 2C9 (AID 883); note: % is set by controls: 0 for no effect and ±100 for the full control effect; nearly all actives have a fitted effect of over 60% in size
Method in brief: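 CYP2C9 deoxyluciferin hydroxylation, 37C, 60 min with NADPH regeneration; 10nM enzyme, 100uM Luciferin-H (KM). Glo detection reagent stopped reaction; luminescence normalized to sulphaphenazole (57uM) full inhibition.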

[7] = target: Cytochrome P450 3A4 (Homo sapiens) (UniProt P08684); test: qHTS Assay for Inhibitors and Substrates of Cytochrome P450 3A4 (AID 884); note: series mostly up to about 57 µM; % is set by controls: 0 for no effect and ±100 for the full control effect; nearly all actives have a fitted effect of over 50% in size
Method in brief: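 Luminescent readout of luciferin produced by CYP3A4 (20 nM) dealkylation of Luciferin-PPXE, 25 uM (its KM). NADPH-driven reaction ran 60 min at RT after 10 min compound preincubation; data scaled to 57 uM ketoconazole as 100% inhibition.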

[8] = target: Cytochrome P450 2D6 (Homo sapiens) (UniProt P10635); test: qHTS Assay for Inhibitors and Substrates of Cytochrome P450 2D6 (AID 891);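 note: luciferin methyl ether substrate demethylated by CYP2D6 with NADPH regeneration; % is set by controls: 0 for no effect and ±100 for the full control effect; nearly all actives have a fitted effect of over 60% in size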
Method in brief: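 Luminescent read-out of luciferin formed by 5 nM human CYP2D6 demethylating 30 uM Luciferin-ME EGE (Km level) over 60 min at room temperature after NADPH regeneration addition. Data normalized to full inhibition by 1.43 uM quinidine.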

[9] = target: Cytochrome P450 2C19 (Homo sapiens) (UniProt P33261); test: qHTS Assay for Inhibitors and Substrates of Cytochrome P450 2C19 (AID 899); note: % is set by controls: 0 for no effect and ±100 for the full control effect; nearly all actives have a fitted effect of over 60% in size
Method in brief: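 In 50mM KPO4, the reaction held 5nM enzyme and KM-level (10uM) Luciferin-H EGE; it ran 60 min at 37C after NADPH regeneration and a 10 min compound preincubation. Luminescence values were scaled to 57uM ketoconazole as complete inhibition.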

[10] = target: Cytochrome P450 3A4 (Homo sapiens) (UniProt P08684); test: qHTS Assay for Activators of Cytochrome P450 3A4 (AID 885); note: nearly all actives have a fitted effect of over 65% in size
Method in brief: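 Activators are scored by enhanced luminescence from CYP3A4 conversion of luciferin-PPXE (25uM, equal to KM) to luciferin, after 60 min at RT with an NADPH-regenerating system.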

[11] = qHTS for Inhibitors of Plasmodium falciparum (7G8) proliferation (AID 504316);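 note: series mostly up to about 6.7 µM; 0% = DMSO vehicle and -100% = 0.29 µM artemisinin full kill; nearly all actives have a fitted effect of over 65% in size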
Method in brief: as §1

Sequence of Atrial natriuretic peptide receptor 1 (Homo sapiens) (P16066 whole entry, looked up): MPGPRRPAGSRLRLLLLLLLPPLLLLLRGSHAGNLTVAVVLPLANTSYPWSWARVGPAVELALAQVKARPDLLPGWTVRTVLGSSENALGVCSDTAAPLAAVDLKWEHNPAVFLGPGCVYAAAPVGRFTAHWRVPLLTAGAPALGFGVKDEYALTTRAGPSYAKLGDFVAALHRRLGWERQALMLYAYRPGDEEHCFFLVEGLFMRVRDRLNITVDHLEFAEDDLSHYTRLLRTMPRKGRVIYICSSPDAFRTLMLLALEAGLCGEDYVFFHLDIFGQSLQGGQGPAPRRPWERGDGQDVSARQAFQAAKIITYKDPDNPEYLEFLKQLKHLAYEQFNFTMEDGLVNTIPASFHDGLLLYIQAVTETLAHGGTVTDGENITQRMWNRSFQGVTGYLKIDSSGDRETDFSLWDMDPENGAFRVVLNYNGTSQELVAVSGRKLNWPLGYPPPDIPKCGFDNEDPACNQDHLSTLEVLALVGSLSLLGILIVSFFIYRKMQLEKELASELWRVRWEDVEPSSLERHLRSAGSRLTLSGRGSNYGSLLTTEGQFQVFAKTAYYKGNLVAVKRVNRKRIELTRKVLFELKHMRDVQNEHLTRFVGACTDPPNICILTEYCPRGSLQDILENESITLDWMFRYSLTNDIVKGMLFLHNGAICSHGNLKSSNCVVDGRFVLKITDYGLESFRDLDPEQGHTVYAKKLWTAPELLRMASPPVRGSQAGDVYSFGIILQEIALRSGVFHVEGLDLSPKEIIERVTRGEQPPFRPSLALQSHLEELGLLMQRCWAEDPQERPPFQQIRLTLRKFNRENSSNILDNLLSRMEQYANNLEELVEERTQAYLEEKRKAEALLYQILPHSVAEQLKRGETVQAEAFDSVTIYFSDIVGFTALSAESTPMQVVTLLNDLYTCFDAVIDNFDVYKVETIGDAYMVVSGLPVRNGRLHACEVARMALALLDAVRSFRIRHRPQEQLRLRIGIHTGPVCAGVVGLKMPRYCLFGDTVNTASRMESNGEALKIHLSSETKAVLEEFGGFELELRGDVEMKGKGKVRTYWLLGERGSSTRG
Sequence of Cytochrome P450 3A4 (Homo sapiens) (P08684 whole entry, looked up): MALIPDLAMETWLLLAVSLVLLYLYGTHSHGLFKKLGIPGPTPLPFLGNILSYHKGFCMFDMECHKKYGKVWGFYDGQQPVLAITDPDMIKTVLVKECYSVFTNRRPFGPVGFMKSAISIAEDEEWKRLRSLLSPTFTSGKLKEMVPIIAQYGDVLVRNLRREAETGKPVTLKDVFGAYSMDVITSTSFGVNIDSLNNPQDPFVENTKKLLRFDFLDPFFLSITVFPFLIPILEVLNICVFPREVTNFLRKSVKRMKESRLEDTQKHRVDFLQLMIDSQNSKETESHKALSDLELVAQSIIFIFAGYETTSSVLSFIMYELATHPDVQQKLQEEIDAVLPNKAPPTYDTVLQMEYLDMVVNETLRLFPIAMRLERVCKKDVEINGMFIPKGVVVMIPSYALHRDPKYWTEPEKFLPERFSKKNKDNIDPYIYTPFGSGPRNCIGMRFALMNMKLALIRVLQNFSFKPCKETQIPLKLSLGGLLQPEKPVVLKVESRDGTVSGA
Sequence of Cytochrome P450 2D6 (Homo sapiens) (P10635 whole entry, looked up): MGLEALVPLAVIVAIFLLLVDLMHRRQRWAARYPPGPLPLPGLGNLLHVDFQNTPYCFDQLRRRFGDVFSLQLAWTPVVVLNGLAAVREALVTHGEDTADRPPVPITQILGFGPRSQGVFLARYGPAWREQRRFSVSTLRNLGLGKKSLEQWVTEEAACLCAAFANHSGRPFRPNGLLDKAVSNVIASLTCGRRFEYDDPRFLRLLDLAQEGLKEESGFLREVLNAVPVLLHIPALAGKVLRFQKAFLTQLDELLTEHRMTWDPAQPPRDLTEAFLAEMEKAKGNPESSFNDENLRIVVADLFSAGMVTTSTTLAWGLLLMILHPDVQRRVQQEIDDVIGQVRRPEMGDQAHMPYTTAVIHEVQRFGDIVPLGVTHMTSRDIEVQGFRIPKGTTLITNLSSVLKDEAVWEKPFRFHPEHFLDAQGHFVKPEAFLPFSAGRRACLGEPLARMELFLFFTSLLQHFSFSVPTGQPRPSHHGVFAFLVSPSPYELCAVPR
Sequence of Cytochrome P450 2C9 (Homo sapiens) (P11712 whole entry, looked up): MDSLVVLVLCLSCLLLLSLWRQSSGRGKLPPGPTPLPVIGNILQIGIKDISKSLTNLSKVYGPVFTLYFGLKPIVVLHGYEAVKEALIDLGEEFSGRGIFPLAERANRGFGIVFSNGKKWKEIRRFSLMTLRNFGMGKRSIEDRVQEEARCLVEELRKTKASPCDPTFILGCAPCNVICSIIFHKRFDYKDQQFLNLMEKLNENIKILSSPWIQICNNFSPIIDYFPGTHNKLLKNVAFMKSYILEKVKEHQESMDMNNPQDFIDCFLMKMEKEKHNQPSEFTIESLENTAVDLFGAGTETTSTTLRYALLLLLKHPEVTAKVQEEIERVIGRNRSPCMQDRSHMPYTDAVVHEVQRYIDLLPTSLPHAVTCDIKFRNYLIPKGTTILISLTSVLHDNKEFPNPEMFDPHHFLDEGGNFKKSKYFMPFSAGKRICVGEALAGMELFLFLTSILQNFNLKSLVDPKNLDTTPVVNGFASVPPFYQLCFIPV
Sequence of Cytochrome P450 2C19 (Homo sapiens) (P33261 whole entry, looked up): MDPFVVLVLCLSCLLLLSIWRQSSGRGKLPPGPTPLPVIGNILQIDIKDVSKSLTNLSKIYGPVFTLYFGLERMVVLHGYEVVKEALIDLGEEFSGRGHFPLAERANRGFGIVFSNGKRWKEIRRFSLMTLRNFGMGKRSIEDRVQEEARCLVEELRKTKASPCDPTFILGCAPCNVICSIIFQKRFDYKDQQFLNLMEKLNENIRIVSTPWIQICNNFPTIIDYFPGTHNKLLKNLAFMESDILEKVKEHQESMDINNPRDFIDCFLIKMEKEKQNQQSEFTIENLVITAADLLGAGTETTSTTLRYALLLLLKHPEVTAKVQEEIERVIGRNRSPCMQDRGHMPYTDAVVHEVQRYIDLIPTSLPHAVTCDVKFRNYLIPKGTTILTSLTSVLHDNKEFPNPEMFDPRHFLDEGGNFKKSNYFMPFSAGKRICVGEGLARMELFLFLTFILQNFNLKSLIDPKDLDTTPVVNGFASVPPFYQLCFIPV

C=CCC(Nc1ccc(OC)cc1)(C(=O)OCC)c1ccccc1 (stereo unspecified)
inactive: Potency [1] | Potency [2] | Potency [3] | Potency [4] | Potency [5]

COC(=O)N[C@H](C[N+](=O)[O-])c1cccc(C)c1
inactive: Potency [1] | Potency [2] | Potency [3] | Potency [4] | Potency [5]

CCN1C(=S)NC(c2ccccc2)C(C(=O)OC)=C1C (stereo unspecified)
inactive: Potency [1] | Potency [2] | Potency [3] | Potency [4] | Potency [5]

CC(CCC(=O)OC[C@H]1O[C@H](C#Cc2ccccc2)C=C[C@H]1Oc1ccc(C)cc1)=NO[C@@H](C)CN1CCCCc2nc(C)c(C)cc21
inactive: Potency [1] | Potency [2] | Potency [3] | Potency [4] | Potency [5]

COC(=O)[C@H](COC(C)(C)C)NC(=O)O[C@@H]1C(=O)c2cc(OC)ccc2O[C@H]1c1cccc(OC)c1
inactive: Potency [1] | Potency [2] | Potency [3] | Potency [4] | Potency [5]

C=CCCN1C=C(C(=O)OCC)C(c2ccccc2)NC1=O (stereo unspecified)
inactive: Potency [1] | Potency [2] | Potency [3] | Potency [4] | Potency [5]

COc1ccc(-c2ccc3c(n2)CCCN3CC(O)CN2CCCc3nc(C)c(C)cc32)cc1 (stereo unspecified)
inactive: Potency [1] | Potency [2] | Potency [3] | Potency [4] | Potency [5]

CC(CCC(=O)OC[C@H]1O[C@H](C#Cc2ccccc2)C=C[C@H]1Oc1ccc(C)cc1)=NOC[C@@H](O)[C@H]1O[C@@H]2OC(C)(C)O[C@H]2[C@@H]1O
inactive: Potency [1] | Potency [2] | Potency [3] | Potency [4] | Potency [5]

C=CCOC(=O)N[C@@H](CC(C)C)C(C(=O)OC)=C(C)NCc1ccccc1
inactive: Potency [1] | Potency [2] | Potency [3] | Potency [4] | Potency [5]

CCCCS(=O)(=O)N1C2=NC3=C(C(=O)N(CCOC)C3=O)C3N(C)c4ccccc4[C@]23C[C@H]1CO (stereo partly specified)
inactive: Potency [1] | Potency [2] | Potency [3] | Potency [4] | Potency [5]

CCCCCCCc1cc2ccccc2c2c(C(=O)OCC)c(C(=O)OCC)c(C(=O)OCC)n12
inactive: Potency [1] | Potency [2] | Potency [3] | Potency [4] | Potency [5]

Cn1c(-c2ccccc2)c(O)c(=O)c2ccccc21
inactive: activity change, negative = inhibition [6] -1.19% [at 11.4 µM] | activity change, negative = inhibition [7] -14.6% [at 11.4 µM] | activity change, negative = inhibition [8] 4.63% [at 11.4 µM] | activity, negative = inhibition [9] 50% [at 11.4 µM] | Potency [1] | Potency [2] | Potency [3] | Potency [4] | Potency [5]

Cc1ccc2[nH]c3nc(CCCn4ccnc4-c4ccccc4)nnc3c2c1
inactive: activity change, positive = activation [10] -50.4% [at 11.4 µM] | Potency [3]

CCCCCCCc1cc2ccccc2c2c(C=O)c(CCCC)c(C(=O)OC)n12
inactive: Potency [1] | Potency [2] | Potency [4] | Potency [5]

COC(=O)[C@@]1(Cc2ccccc2-c2ccco2)C=C[C@H](C)[C@@H](c2ccccc2)N1C(=O)C(F)(F)F
inactive: Potency [1] | Potency [2] | Potency [4] | Potency [5]

COC(=O)CCCC1=CC2=CC(=O)C(C)(OC(=O)c3cccs3)C(=O)C2=CN1Cc1ccco1 (stereo unspecified)
inactive: Potency [1] | Potency [2] | Potency [4] | Potency [5]

CCCNC(=O)CC1OC(C2CCCCC2)Cc2ccccc21 (stereo unspecified)
inactive: Potency [1] | Potency [2] | Potency [4] | Potency [5]

O=C(NCCOc1ccccc1)O[C@@H]1C(=O)c2cc(Br)ccc2O[C@H]1c1ccc2c(c1)OCO2
inactive: Potency [1] | Potency [2] | Potency [4] | Potency [5]

COC(=O)[C@@H]1C=C[C@H](C)[C@H](CCOc2ccccc2)O1
inactive: Potency [1] | Potency [2] | Potency [4] | Potency [5]

CC(C)=CCCC(C)=CCON=C1C[C@@H](O)[C@@H](O)[C@@H]2[C@H]3C(=O)N(Cc4ccc5c(c4)OCO5)C(=O)[C@@H]3CC[C@H]12
inactive: Potency [1] | Potency [2] | Potency [4] | Potency [5]

C[C@H]1Cc2c(COc3ccccc3)nc3c(c2CO1)CN(S(=O)(=O)c1ccc2c(c1)OCCN2C)CC3
inactive: activity, negative = inhibition [1] -3.65% [at 1.12 µM] | Potency [2] | Potency [4] | Potency [5]

C[C@@H]1CC[C@H]2C(=O)N(Cc3cccc([N+](=O)[O-])c3)C[C@@H](O)CN2[C@@H]1c1ccc(Br)cc1
inactive: Potency [1] | Potency [2] | Potency [4] | Potency [5]

COC(=O)C(C(=O)OC)[C@@H]1O[C@@]23COCC[C@]2(C)[C@@H]3c2ccccc21
inactive: Potency [1] | Potency [11] | Potency [3] | Potency [5]

CCN1C(=O)[C@@H]2[C@H]3[C@H](O)[C@H](O)CC(=NOC[C@H]4O[C@H](c5ccccc5)C=C[C@H]4Oc4ccc(OC)cc4)[C@@H]3CC[C@H]2C1=O
inactive: Potency [1] | Potency [2] | Potency [4] | Potency [5]

C=C(CO[C@@H]1C=C[C@@H](c2ccccc2)O[C@@H]1CO)c1ccccc1
inactive: Potency [1] | Potency [2] | Potency [4] | Potency [5]

COC(=O)[C@@H]1[C@@H](c2ccccc2)NC(=O)N(CCc2cc(OC)c(OC)c(OC)c2)[C@@H]1C
inactive: Potency [1] | Potency [2] | Potency [4] | Potency [5]

C[C@H]1C(C(=O)N2CCCC2)=Cc2[nH]c(=O)[nH]c2C=C1c1ccccc1
inactive: Potency [1] | Potency [2] | Potency [4] | Potency [5]

COc1ccc(COC(=O)NN=C2C[C@@H](O)[C@@H](O)[C@@H]3[C@H]4C(=O)N(C[C@@H]5CCCO5)C(=O)[C@@H]4CC[C@H]23)cc1
inactive: Potency [1] | Potency [2] | Potency [4] | Potency [5]
